Screen size: about 69,000 compounds; about 950 (1.4%) showed an effect of 50% or more. The sample holds strong results, similar compounds and a random draw of the others, so the mix is not that of the screen.
System: Mycobacterium tuberculosis
Assay: Cornell M. t heat shock assay; also: in the data most compounds retested in dose-response had high values
Type: functional, organism-based
Parameters: dose or concentration left out as unconfirmed

| SMILES | Percent Effect [%] |
| --- | --- |
| Cl.c1nc(N2CCOCC2)sc1-c1cncn1CCCN1CCCCC1 | -3.925 |
| CC(C)N(C)Cc1cnc2n1CCN(Cc1cccc(F)c1)C2.O=C(O)C(F)(F)F.O=C(O)C(F)(F)F | -5.438 |
| Cc1noc(COCC(=O)Nc2ccc(Br)c(C)n2)n1 | 3.251 |
| Cc1cccc(CN2CCc3nnc(CN4CCCCC4)n3CC2)n1.O=C(O)C(F)(F)F.O=C(O)C(F)(F)F | -5.727 |
| Cc1noc(NCc2ccc(F)cc2)n1 | -14.89 |
| CCCc1nc(NCCCOC)c2c(n1)c(C)nn2CC | -13.02 |
| c1ccc(-c2cc(CN3C[C@@H]4CC[C@H](C3)N(CC3CCC3)C4)on2)cc1 | 105.8 |
| Cc1ccccc1C1CCCN1Cc1nc2c(cnn2C)c(=O)[nH]1 (centres undefined) | -11.52 |
| CC(C)C[C@H](N)COc1cccc(F)c1Oc1cccc(Cl)c1 | 103.9 |
| O=C(O)C(F)(F)F.O=S(=O)(C1CC1)N1CCO[C@@H]2CC(COCc3cccnc3)C[C@H]21 (some centres undefined) | 22.38 |
| Cc1ccc(-c2ccc(C3CNCCO3)nc2)cc1.Cl (centres undefined) | -12.85 |
| Cc1cc(C)n(-c2nc(NCCCO)c3c4c(sc3n2)CCCC4)n1 | 101.1 |
| O=C(N[C@H]1CN(Cc2ccsc2)[C@@H]2CCCO[C@H]12)C1CC1.O=C(O)C(F)(F)F | 2.811 |
| CC(Cn1cccn1)NCc1csc(Cc2ccccc2)n1 (centres undefined) | 103.2 |
| Cn1ccc(C(=O)N2CCOC3(COCCN(CC4CC4)C3)C2)n1.O=C(O)C(F)(F)F (centres undefined) | 32.82 |
| CN[C@H]1CC[C@]2(CC1)CNC(=O)c1cc(C)ccc1O2 | -8.947 |
| COCCN1C(=O)[C@H]2CC[C@@H]1CN(C(=O)CCc1n[nH]c(C)c1C)C2 | 8.165 |
| CCc1ccc(CN(C)Cc2nc(COc3ccccc3)no2)nc1 | 62.03 |
| Cc1ncccc1-c1cc2cccnc2n1CCCNC(=O)C(C)(C)C.Cl | 11.8 |
| CN(C)CCN1CCCC12CCN(C(=O)c1ccncc1)CC2.O=C(O)C(F)(F)F.O=C(O)C(F)(F)F | 6.106 |
| CC(=O)N1CCN(C(=O)c2ccc(-c3cccc(C)c3)[nH]c2=O)CC1 | 14.72 |
| Cc1nc(C)n(CC2CCCN(c3ncnc4sccc34)C2)n1 (centres undefined) | 24.39 |
| O=C(N[C@H]1CCCC[C@@H]1O)c1ccc(-c2nc3ccccc3[nH]2)cc1 | 47.47 |
| Cc1ccc(-n2cccn2)cc1S(=O)(=O)N1C[C@@H]2CC[C@H](C1)N(C)C2 | 23.12 |

| SMILES | Percent Effect [%] |
| --- | --- |
| CCc1nc(N)nc(N2CCCC3(CN(C)C(=O)O3)C2)c1C (centres undefined) | -1.052 |
| CN(C)C[C@@H]1CN(C2CCN(c3ccccc3Cl)CC2)C[C@@H]1CO | -0.06241 |
| Cc1cnn(CC2CCCCN2CC(=O)Nc2nc(C)cs2)c1 (centres undefined) | 74.94 |
| Cc1ccc(C(C)NC(=O)CSCC(N)=O)cc1 (centres undefined) | 15.53 |
| O=C(Cc1ccsc1)N1CCC(n2nc(-c3ccco3)ccc2=O)CC1 | 50.48 |
| O=C(O)C(F)(F)F.O=C1N(CC2CC2)CCC12CCCN(c1ncc(F)cn1)C2 (centres undefined) | 23.17 |
| Cc1cnn(CC2CCCN2Cc2nc3ccccc3nc2C)c1 (centres undefined) | 7.151 |
| CCCc1cc(=O)[nH]c(-c2cccc(CN3CCN4CCCC4C3)c2)n1 (centres undefined) | 0.7345 |
| Oc1ccc([C@H]2Oc3cc(O)cc(O)c3C[C@@H]2O)cc1 | -4.634 |
| Cc1ccc([C@]2(O)CC[C@H]3CN(Cc4cccc(F)c4F)C[C@H]32)nc1.O=C(O)CC(O)(CC(=O)O)C(=O)O | 2.948 |
| CC(Nc1nc(-c2ccccc2)nc2c1CCNCC2)c1nccs1 (centres undefined) | 20.74 |
| Cc1ccc(N2CCC(N3C[C@@H](CN(C)C)[C@@H](CO)C3)CC2)cc1 | -10.07 |
| CN(C)Cc1ccccc1NC(=O)c1ccc(C#N)cc1 | -24.53 |
| CC(NC(=O)OC(C)(C)C)c1nnc(S(=O)(=O)Cc2ccc(Cl)cc2)o1 (centres undefined) | 103.1 |
| Cn1ncc(Cl)c1C(=O)N1CCC(c2nnsc2S(C)(=O)=O)CC1 | -21.53 |
| CN(C)C(=O)N1CCC2(CCCN(Cc3cnn(C)c3)C2)C1.O=C(O)C(F)(F)F (centres undefined) | -9.776 |
| O=C([C@@H]1CCCO1)N1CCOCC2(CCN(Cc3cccnc3)C2)C1 (some centres undefined) | 51.35 |
| CS(=O)(=O)N1C[C@H]2C[C@H](C(=O)N3CCOCC3)[C@@H](C1)O2 | 9.276 |
| COCCN1CCC2(CCCN(c3ncccn3)C2)C1.O=C(O)C(F)(F)F (centres undefined) | -80.98 |
| Cc1cccc(CN2CCCC2c2cncc(Nc3nncs3)n2)c1 (centres undefined) | 96.91 |
| CC(=O)N1[C@H](CN(C)C)C[C@@H]2CN(C(=O)c3cnc(C)cn3)CC[C@@H]21.O=C(O)C(F)(F)F | -17.11 |
| Cl.Cn1cc(CN2CCN(CC3(c4ccccc4)CC3)CC2)cn1 | -7.6 |
| CN(C)C(=O)c1cn2cc(-c3ccccc3Cl)n(CC3CC3)c(=O)c2n1 | 22.72 |
| CSc1[nH]nc(NC(=O)c2ccncc2)c1C#N | 6.331 |

| SMILES | Percent Effect [%] |
| --- | --- |
| COCCNC(=O)[C@@H]1C[C@@H]2CCN(c3ncccn3)C[C@H]2O1.O=C(O)C(F)(F)F | -37.39 |
| Cc1ccccc1C1CCN(CCNC(=O)CS(C)(=O)=O)C1 (centres undefined) | -16.65 |
| Cc1nc(-c2cc(Cl)cc3c2OC(CN)C3)c[nH]1 (centres undefined) | 52.4 |
| Cl.Cl.c1ccc2c(c1)C(NC1CCCC1)CC21CCNCC1 (centres undefined) | -6.748 |
| COc1cccc(CN2C[C@@H]3COC[C@]3(CN3CCOCC3)C2)c1.O=C(O)C(F)(F)F.O=C(O)C(F)(F)F | -20.77 |
| O=S(=O)(c1ccc2c(c1)OCCO2)N1CCc2ccccc2C1 | -4.595 |
| CCN(CCNS(=O)(=O)C1CCOCC1)C(=O)OC(C)(C)C | -7.011 |
| CCN(CC)Cc1nc2c(o1)CN(S(=O)(=O)c1cccs1)C2.O=C(O)C(F)(F)F | 10.46 |
| O=C(Nc1cnccn1)[C@@H]1CC[C@@H]2[C@@H](CCN2Cc2nccs2)O1.O=C(O)C(F)(F)F | 0.9525 |
| COc1ccc(NC(=O)N2CCCC2c2ccco2)c(OC)c1 (centres undefined) | 74.57 |
| CN(C)S(=O)(=O)c1ccc(-c2nc(C#N)c(NC(C)(C)C)o2)o1.Cl | 74.72 |
| COc1ccc(C2CCCCCN2S(C)(=O)=O)cc1 (centres undefined) | -12.37 |
| CN(C)C(=O)N1CCC2(CCCN(CCOc3ccccc3)C2)C1.O=C(O)C(F)(F)F (centres undefined) | -6.162 |
| O=C(C[C@@H]1COC[C@H]2CN(CC3CC3)C[C@@H]12)NCc1cccnc1.O=C(O)C(F)(F)F.O=C(O)C(F)(F)F | 9.594 |
| CC(C)c1nn(C)c(N(C)C)c1CNC(C)c1ccc2c(c1)OCO2.Cl (centres undefined) | 11.17 |
| CCOCc1cnc2n1CCN(C(=O)c1ccoc1C)C2C (centres undefined) | 26.88 |
| CN(CCc1ccccn1)C(=O)c1cnn(-c2ccccc2F)c1N | 25.3 |
| Cc1ccc(C(=O)N2CC[C@@H]3CN(C4CCOCC4)CCO[C@@H]3C2)o1.O=C(O)C(F)(F)F | 5.788 |
| Cn1ccnc1CN1C[C@@H]2[C@@H](C1)OCC(=O)N2CC1CCCC1.O=C(O)C(F)(F)F | -35.26 |
| Cc1cccnc1NCCNc1cc(C(C)C)nc2ccnn12 | 97.5 |
| CN(C)CCN1CCC2(CCN(C(=O)c3cccc(F)c3)CC2)C1=O.O=C(O)C(F)(F)F | -26.99 |
| Cl.Cn1nc(C2CCN(C(=O)CCN3CCOCC3)CC2)c2cccnc21 | 0.9946 |
| O=C(CCn1c(=O)oc2ccccc21)NCC(O)c1ccc(F)c(F)c1 (centres undefined) | 64.78 |
| CN(Cc1ncc(-c2ccccc2)o1)CC1CCCN1c1cccnn1 (centres undefined) | 0.462 |

| SMILES | Percent Effect [%] |
| --- | --- |
| Fc1ccc(F)c(CN2CCC(c3n[nH]c4ncccc34)CC2)c1.O=C(O)CC(O)(CC(=O)O)C(=O)O | -14.52 |
| Cc1cc(N[C@H]2CCCN(Cc3ccccc3)C2)n2nc(C)cc2n1 | 37.52 |
| COCc1ccc(C(=O)N2CCC(c3cc4nccnc4[nH]3)CC2)cc1 | 64.38 |
| c1ccc(-c2nc(CNCCn3cccn3)cs2)cc1 | 37.88 |
| NCC(c1ccccc1)N1CCc2sccc2C1 (centres undefined) | 4.411 |
| CCCc1nc(CNC2(c3nccs3)CCCC2)cs1 | 94.85 |
| Cc1c(C2N3C[C@]4(C(C)C)CN2C[C@](C(C)C)(C3)C4=O)[nH]c(=O)[nH]c1=O (some centres undefined) | 1.038 |
| CCC1=N[C@@]2(CC[C@@H]3CN(CC4CC4)C[C@@H]32)C(=O)N1C.O=C(O)C(F)(F)F | 5.845 |
| COCCN1CCCC1c1nccnc1Nc1nccs1 (centres undefined) | -9.826 |
| O=C(c1cnc(-c2ccccn2)s1)N1CCCC(n2cccn2)C1 (centres undefined) | -7.844 |
| O=C(NCCc1cccs1)[C@H]1CO[C@H]2CCN(C3CCC3)C[C@H]2C1.O=C(O)C(F)(F)F | 6.34 |
| O=C(O)C(F)(F)F.O=C1N(CC2CC2)CCC12CCN(c1ncccn1)CC2 | -22.74 |
| CNC(=O)COc1ccc(CNc2cncc(-n3cccn3)n2)cc1 | -4.201 |
| CCCc1nc(CNCC2CCCN2c2cccnn2)cs1 (centres undefined) | 2.805 |
| CC(=O)c1ccc(NC(=O)N[C@H](C(=O)O)C(C)C)cc1 | -1.764 |
| Cn1c(CCN2CCN(c3ccc(O)cc3)CC2)nc2ccccc21 | -8.24 |
| CC(C)(C)c1nc(CNC2CCCN(c3cccnn3)C2)no1 (centres undefined) | 53.11 |
| Cc1ncc(CN2CCC(c3nc4cc(Cl)ccc4o3)CC2)s1 | -15.08 |
| Clc1ccc2cccnc2c1CN1CCCCC1Cn1cncn1 (centres undefined) | 36.55 |
| Cc1cnn(CC2CCCCN2CC(=O)Nc2c(C)n[nH]c2C)c1 (centres undefined) | -5.895 |
| C[C@@H]1CN(Cc2ccoc2)C[C@]12CCN(CC(=O)N(C)C)C2=O.O=C(O)C(F)(F)F | 10.48 |
| CCc1nc(C)c(CN2CCOC(Cc3cccc4ccccc34)C2)[nH]1 (centres undefined) | 8.588 |

Reference: ChEMBL document CHEMBL3988442, “University of Dundee, Small-Polar-MMV Screening Library” (2021)
